Screening data: PubChem BioAssay, several laboratories
This is a sample that favours compounds with a hit; in the whole collection about 2.9% have one here.
Smad3 inh: blocks human Smad3 binding to FoxH1 peptide. inhibition, % at 25 µM. P84022. TR-FRET Smad3/Dy647-FoxH1 peptide binding, europium anti-His. 88,000 compounds, 0.29% hits;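 active means compounds that reduce the energy-transfer binding signal between the protein and its labelled peptide by more than half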;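 further: 0% = Smad3 plus labelled peptide maximal FRET and 100% = peptide-only background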
MRP resist rev: reverses drug resistance mediated by MRP; H69AR cells + 2 uM doxorubicin, CellTiter-Glo, 72 h; 85,000 compounds, 0.04% hits; differential viability (reversal), % at 10 µM;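 active means viability drop by adding the cancer drug above about 55%, with treated viability meeting a 40% cutoff, limit read from the data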;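 further: viability without doxorubicin minus viability with 2 µM doxorubicin for each compound; larger differential means the compound sensitizes cells more to doxorubicin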
MRP1 act: activates MRP-1; viability increase, % at 10 µM; H69AR cells + doxorubicin, viability rescue, CellTiter-Glo; 140,000 compounds, 0.61% hits;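 active means viability gain under doxorubicin at or above a set limit, the compound median plus 3 SD, cut at about 4.7% in these data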;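 further: MRP-1 overexpressing cells given doxorubicin 25 µM after compound pretreatment; 18-22 h compound pretreatment then 72 h with doxorubicin before readout; 0% = doxorubicin-only wells and 100% = vehicle-treated cells without doxorubicin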
ERb SRC1 inh: blocks coactivator binding to human estrogen receptor beta | Q92731 | TR-FRET ER-beta LBD / SRC1-Cy5 peptide binding; receptor agonist-loaded with 1 µM estradiol | inhibition, % at 25.6 µM | 86,000 compounds, 1.3% hits;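 active means compounds whose percent inhibition of the receptor-coactivator binding signal exceeds about 50% in the single-dose screen, limit read from the data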;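 further: 0% = receptor plus peptide wells without compound and 100% = peptide-only wells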
Target sequence (Q92731 whole entry, looked up, the tested form may be a part): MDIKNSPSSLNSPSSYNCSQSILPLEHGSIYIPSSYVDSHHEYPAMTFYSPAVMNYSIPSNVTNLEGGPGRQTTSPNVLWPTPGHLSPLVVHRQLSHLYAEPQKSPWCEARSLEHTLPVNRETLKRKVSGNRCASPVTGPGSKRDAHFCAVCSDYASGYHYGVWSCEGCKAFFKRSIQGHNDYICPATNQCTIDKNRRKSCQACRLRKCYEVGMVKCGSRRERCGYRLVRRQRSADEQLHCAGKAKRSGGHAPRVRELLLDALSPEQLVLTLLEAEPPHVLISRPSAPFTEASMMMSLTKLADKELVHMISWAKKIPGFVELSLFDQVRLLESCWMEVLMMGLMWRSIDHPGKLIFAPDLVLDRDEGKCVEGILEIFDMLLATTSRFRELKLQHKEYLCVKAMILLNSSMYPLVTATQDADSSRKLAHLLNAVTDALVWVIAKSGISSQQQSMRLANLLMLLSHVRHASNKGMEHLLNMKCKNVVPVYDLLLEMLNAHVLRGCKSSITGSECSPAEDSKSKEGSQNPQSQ
ERa SRC1 pot: ER-alpha (human) coactivator binding potentiation. 86,000 compounds, 1.3% hits. TR-FRET ERalpha-LBD/SRC-Cy5 coactivator binding, 2 h; 100 = basal binding, no effect. coactivator binding (% of control), % at 25.6 µM; in the data active means activity above about 200%;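 further: binding measured in presence of low estradiol as agonist stimulus; 0% = peptide alone without receptor and 100% = receptor with peptide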
ERa SRC1 inh: ER-alpha (human) coactivator binding inhibition | AID 629 | TR-FRET ER-alpha LBD / SRC-1 peptide, estradiol-bound | P03372 | 86,000 compounds, 1.7% hits | inhibition, % at 25.6 µM; in the data active means inhibition above about 50%;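 further: 0% = receptor plus peptide control and 100% = peptide only without receptor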
* hit, by the source's call; nt = no result given; ! = repeats disagree; [ ] = another dose, or the depositor's remark.

SMILES	Smad3 inh	MRP resist rev	MRP1 act	ERb SRC1 inh	ERa SRC1 pot	ERa SRC1 inh
CCCS(=O)(=O)NCCc1cc2ccc(C)cc2[nH]c1=O	0	nt	-2	2	104	-1
COc1cccc(NC(=S)N2CCN(Cc3ccccc3)CC2)c1	nt	nt	0	nt	nt	nt
COC(=O)CCc1c(C)[nH]c(C(=O)OCc2ccccc2)c1C	1	-4	5.1*	0	92	6
O=C1c2ccc(-c3nc4ccccc4o3)cc2C(=O)N1Cc1cccnc1	14	-5	nt	-15	370*	-2
CC(=O)NN1C(=O)/C(=C/c2ccc(C(C)C)cc2)SC1=S	nt	nt	4.7*	nt	nt	nt
CCn1c(SCC(=O)Nc2nccs2)nnc1-c1ccc(S(=O)(=O)N2CCCCCC2)cc1	nt	nt	-2	nt	nt	nt
COc1ccc(C2=NN(C(=O)CSc3cn(C)c4ccccc34)C(c3ccc(OC)cc3)C2)cc1 (centres undefined)	0	-17	1	0	639*[fluorescence artefact?]	-5
CCc1nc2ccccc2c(C(=O)OCC(=O)Nc2ccc(S(=O)(=O)N3CCOCC3)cc2)c1C	6	-35	-2	3	132	-1
CCOC(=O)N1CCN(c2cc(=O)n(-c3ccccc3Cl)c(=O)[nH]2)CC1	-5	4	1	74*[fluorescence artefact?]	123	0
CSc1nc(C)cc(Nc2ccc(O)c(CN3CCOCC3)c2)n1	-6	nt	nt	nt	nt	nt
CC1Cc2ccccc2N1C(=O)c1cnc2ccccn2c1=O (centres undefined)	-4	19	-1	2	86	-5
N#CC1=C(N)OC2=C(CCC/C2=C/c2ccoc2)C1c1ccoc1 (centres undefined)	17	5	-1	73*[fluorescence artefact?]	36	74*
Cc1ccc(S(=O)(=O)C(C#N)c2nc3ccccc3nc2N2CCCCC2)cc1 (centres undefined)	-11	0	nt	3	60	4
CCOc1ccc(NC(=O)Nc2cc(-c3ccccc3)sc2C(=O)OC)cc1	nt	nt	6.1*	nt	nt	nt
NCCCc1c(-c2ccccc2)nc(N)[nH]c1=O	-17	nt	nt	nt	nt	nt
COc1nc2cc(C)ccc2cc1-c1noc(-c2cccnc2)n1	4	6	nt	41	189	50*[fluorescence artefact?]
O=C1Nc2ccc(S(=O)(=O)NCc3ccco3)c3cccc1c23	2	-9	nt	58*[fluorescence artefact?]	48	44
Cn1c(C(=O)NC2CCCCC2)cc2c(=O)n(C)c3ccccc3c21	8	-5	1	21	151	28
OC[C@@H]1CCC[C@H](n2cnc3c(=S)nc[nH]c32)O1	55*	nt	nt	nt	nt	nt
O=c1[nH]c(CN2CCN(c3ccccc3Cl)CC2)nc2ccsc12	8	10	-1	1	104	-6
COc1ccccc1N/C(N)=N/c1nc(CSc2ccc(C)cc2)cc(=O)[nH]1	-4	14	-4	30	258*[fluorescence artefact?]	48
O=C(c1noc2c1CCCC2)N1CCN(C(c2ccccc2)c2ccccc2)CC1	-2	27	2	-10	240*	-11
Nc1c(S(=O)(=O)c2cccs2)c2nc3ccccc3nc2n1Cc1ccccc1	-8	-9	-3	4	206*	25
Cc1nc(NCCCn2ccnc2)c2ccccc2n1	12	3	-1	5	92	0
O=C(CSc1nc2c([nH]c3ccccc32)c(=O)n1-c1cccc(Cl)c1)N1CCOCC1	7	-8	-4	73*[fluorescence artefact?]	44	91*[fluorescence artefact?]
SMILES	Smad3 inh	MRP resist rev	MRP1 act	ERb SRC1 inh	ERa SRC1 pot	ERa SRC1 inh
Nc1[nH]c(=O)ncc1F	5	4	-1	-5	116	-6
COc1ccc(Nc2nnc(Cc3ccc(Cl)cc3)c(=O)[nH]2)c(OC)c1	6	2	7.0*	4	115	11
COC(=O)Cn1c(=NC(=O)c2ccc([N+](=O)[O-])s2)sc2cc(Br)ccc21	nt	nt	-4	nt	nt	nt
Nc1ccc(Cl)c(NC(=O)c2cccs2)c1	-3	1	-1	-5	100	7
Cn1c(Cn2c(=O)sc3ccccc32)nnc1SCC(=O)Nc1ccc(Cl)cc1	3	-10	-3	-5	231*[fluorescence artefact?]	-4
NC(N)=NC(N)=Nc1ccc(C(=O)O)cc1	3	nt	nt	nt	nt	nt
CC1=C(C(=O)N2CCCCC2)C(c2cccs2)NC(=O)N1 (centres undefined)	-3	6	-2	3	118	2
O=c1c2c(-c3ccco3)csc2nc(SCc2cn3cccnc3n2)n1-c1ccccc1	8	19	-1	28	81	67*[fluorescence artefact?]
CCOc1cccc(-c2nnc3sc(-c4ccc(C)cc4)nn23)c1	-5	-39	nt	14	101	4
COc1ccc(S(=O)(=O)N2CCOC2CNC(=O)C(=O)NCCc2c[nH]c3ccccc23)cc1C (centres undefined)	nt	nt	-2	nt	nt	nt
Cc1nn(-c2ccccc2)c2sc(C(=O)n3cccn3)cc12	3	-11	nt	8	100	15
c1cc(-c2nc3cc(Cc4ccc5oc(-c6ccncc6)nc5c4)ccc3o2)ccn1	7	-1	nt	22	221*[fluorescence artefact?]	9
Cc1cccc(OCC(=O)OCC(=O)c2c(N)n(C)c(=O)n(C)c2=O)c1	-3	-4	-3	2	59	-4
Cc1cc(C)cc(OCC(=O)Nc2ccc(N3CCCC3)cc2)c1	0	12	-3	71*	3	97*[fluorescence artefact?]
Cc1cc(OCC(=O)Nc2cc(-c3nn4c(C)nnc4s3)ccc2C)ccc1Cl	-370	-13	1	14	621*[fluorescence artefact?]	-45
CCOC(=O)c1sc(NC(=O)CNC(=O)Cn2cnc3sc(C)c(C)c3c2=O)nc1C	-63	13	0	46	226*	48
COCCCN1C(=O)C(=O)/C(=C(/O)c2ccc3c(c2)OCCO3)C1c1ccc(C(=O)OC)cc1 (centres undefined)	28	9	-1	80*[fluorescence artefact?]	68	77*[fluorescence artefact?]
COc1ccc2nc(NC(=O)c3cnccn3)sc2c1	10	-13	-3	50	46	75*[fluorescence artefact?]
Cc1ccc2c(c1)cc(CN(CCc1ccccc1)C(=O)N1CCOCC1)c1nnnn12	9	-19	-1	-4	113	65*[fluorescence artefact?]
CCN(CC)CC[n+]1ccc2c(C)c3[nH]c4ccccc4c3c(C)c2c1	12	nt	nt	nt	nt	nt
CC(C)CCNc1ncnc2[nH]ncc12	9	nt	nt	nt	nt	nt
Cc1cc2oc(=O)cc(COC(=O)c3n[nH]c4ccccc34)c2cc1C	-1	-4	-2	21	338*	24
COc1ccc(C2=Nn3c(nnc3-c3cccnc3)SC2)cc1	7	-31	-1	58*[fluorescence artefact?]	99	-10
CCCCOC(=O)Cn1c2ccc(OC)cc2c2nc3ccccc3nc21	0	-7	-6	21	227*[fluorescence artefact?]	53*[fluorescence artefact?]
CC(/C=C/c1ccc2c(c1)OCO2)=N\NC(=O)c1cccc([N+](=O)[O-])c1	15	-2	-5	17	58	68*[fluorescence artefact?]
SMILES	Smad3 inh	MRP resist rev	MRP1 act	ERb SRC1 inh	ERa SRC1 pot	ERa SRC1 inh
O=C1CCC(=O)N1c1cccc(-c2nc3ccccc3o2)c1	-1	12	1	-3	137	-4
Cc1nnc2n(Cc3ccccc3)c(=O)c3c4c(sc3n12)CN(Cc1ccccc1)CC4	-12	25	nt	-2	105	1
CCn1c(SCC(=O)N2CCOCC2)nc2oc3c(Cl)cc(Cl)cc3c(=O)c2c1=O	3	3	-5	52*	64	65*[fluorescence artefact?]
Cc1cc(C)c2cc(CN(CCO)C(=O)Nc3ccc(Cl)cc3)c(=O)[nH]c2c1	8	-10	-3	-13	232*	-19
Cc1ccccc1C(=O)Nc1ccc(Br)cn1	-6	-28	-1	-2	204*	-5
C[C@@]12CC[C@H]3c4ccc(OP(=O)(O)O)cc4CC[C@@H]3[C@H]1CCC2=O	-8	nt	nt	nt	nt	nt
CC(C)CCn1cnc2c([nH]c3cccc(Cl)c32)c1=O	5	3	-1	17	596*[fluorescence artefact?]	15
Cc1ccc(-n2c(SCc3cc(=O)n4ccsc4n3)nnc2-c2cccnc2)c(C)c1	15	3	0	62*	120	75*[fluorescence artefact?]
